# Pf growth 96h: P. falciparum growth inhibition at 96 hour, primary screen for plastid delayed-death inhibitors; P. falciparum luciferase reporter growth, 96 h; Potency, µM (top dose mostly 28.7 µM), hits mostly inhibitors; hit rate 6.9% among 320,000
#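 Two-generation exposure (96 h) targets delayed-death phenotype. Reporter parasites carrying integrated firefly luciferase, in red cells at 2% hematocrit and 0.05% parasitemia final, kept at 37 C, 5% CO2; luminescence loss indicates inhibition.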
# NS1 inh: influenza NS1 inhibition. Potency, µM (series often up to 46.1 µM). hit rate 0.4% among 270,000. AID 2326; calls by dose curve; note: actives are rising curves; nearly all actives have a fitted effect of over 50% in size
#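 Compounds were scored for reversing the slow growth caused by influenza A NS1 in S. cerevisiae, measured by optical density at 600 nm. Assay medium contained 2% galactose at pH 6.0; NS1-free yeast of the same strain were the positive control.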
# Vaccinia Venus: vaccinia inhibition (Venus reporter) | Vaccinia virus Venus reporter expression, fluorescence | Potency, µM (titrated, usually from 36.5 µM), hits mostly inhibitors | hit rate 0.46% among 330,000 | AID 720580; calls by dose curve; tested in A549 cells; note: nearly all actives have a fitted effect of over 30% in size
# HCV inhibitor: blocks hepatitis C virus; AID 651820; Huh7.5.1 HCVcc-Cre infection, luciferase reporter, 44 h; hit rate 3.4% among 340,000; Potency, µM (top dose mostly 41.8 µM), hits mostly inhibitors
#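 Cells (1,000/well) were plated 4 h before compound, then infected with HCVcc-Cre virus (~0.5 moi). After 44 h further culture, infection was read as luciferase luminescence following a 15 min substrate incubation at room temperature.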
# Pf growth 48h: P. falciparum growth inhibition at 48 hours (one generation). P. falciparum luciferase growth in erythrocytes, 48 h. Potency, µM (series often up to 28.7 µM), most hits filed as inhibitors. hit rate 5.9% among 310,000
#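 Luciferase-expressing P. falciparum in infected erythrocytes (2% hematocrit, 0.1% parasitemia final) in RPMI 1640/0.5% Albumax were exposed to compound for 48 hours at 37 C, 5% CO2; growth read as luminescence.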
# Vaccinia mCherry: vaccinia inhibition (mCherry reporter); AID 720579; hit rate 0.63% among 310,000; Vaccinia virus mCherry reporter infection, fluorescence; Potency, µM (series often up to 36.5 µM), most hits filed as inhibitors; calls by dose curve; tested in A549 cells; note: nearly all actives have a fitted effect of over 35% in size
# Flu NS1 inh: influenza NS1 function inhibition validation. shares compounds with NS1 inh. influenza NS1 function cell assay, 15-point titration. activity change, negative = inhibition, % at 32.9 µM. 1,400 tested, under 10 active. AID 492980; calls by dose curve
# PR8 titer: influenza virus titer reduction, NS1 project | shares compounds with NS1 inh | MDCK infected influenza A/PR/8/34, virus titer TCID50; stronger effect = lower value | virus titer (log TCID50), log10 TCID50 at 5 µM | hit rate 30% among 95; call rule not given here
# A number is an active result; – = inactive; ? = inconclusive; · = not tested or not shown; [ ] = dose if it differs, or a comment. A selection: hits, their analogues and other compounds. The true share with any hit is near 11%. Unless noted, calls come from the whole dose curve; as a rule, active = well fitted inhibition curve with a large enough effect; inconclusive = small, poorly fitted or top-dose-only effect, or another doubt; inactive = no such curve, though single readings can be large or run the other way.
SMILES,Pf growth 96h,NS1 inh,Vaccinia Venus,HCV inhibitor,Pf growth 48h,Vaccinia mCherry,Flu NS1 inh,others
COc1cc(O)c(C(=O)/C=C/c2ccc(O)c(OC)c2)c(OC)c1,·,·,–,·,·,–,·,
Cc1cccc(COC[C@H](Cc2ccccc2)N2CCN(C(=O)c3cccc(Cl)c3)CCC2=O)c1,·,·,–,·,·,–,·,
C/C(=N\NC(=O)c1ccc([N+](=O)[O-])cc1)c1c(O)cc(C)oc1=O,–,·,–,–,–,–,·,
O=C(COC(=O)c1cc(-c2cccs2)nn1-c1ccccc1)Nc1ccc(Cl)c([N+](=O)[O-])c1,–,11µM,–,–,–,–,–,
CC12CCC(C(=O)N(CSC(=S)N/N=C\c3ccccc3Cl)C1=O)C2(C)C (stereo unspecified),?,10µM,–,–,?,–,?,PR8 titer=6.5
Cc1nn(-c2ccccc2)c2[nH]c(=O)c(CNCc3ccc4c(c3)OCO4)cc12,–,7.94µM,–,–,4.65µM,–,–,
CCC1CCCCN1CCCNC(=O)c1ccc2c(c1)N(Cc1ccc(Cl)cc1)C(=O)c1ccccc1S2(=O)=O (stereo unspecified),·,·,–,·,·,–,·,
Cc1ccc(C)c(N2CCN(C(=O)c3cc4c(C)nc5ccccc5c4o3)CC2)c1,–,–,·,?,?,·,·,
COc1ccccc1C(CC(=O)Nc1ccc(C)c(C)c1)c1ccc(OC(C)C)cc1 (stereo unspecified),–,–,–,?,?,–,·,
CCN1CCCC1CN(Cc1cc2cc(C)ccc2[nH]c1=O)C(=O)Nc1ccccc1OC (stereo unspecified),?,11µM,–,?,?,–,–,
COc1ccc(OC)c(-c2csc(NC(=O)Cc3ccc(OC)c(OC)c3)n2)c1,–,–,–,?,–,–,·,
CCOC(=O)N1CCN(C(=O)CCC(=O)N2CCOc3ccc(C)cc32)CC1,?,5.62µM,?,–,?,·,–,
CCOC(=O)C(C)Sc1ncc(-c2ccc(Cl)cc2)cn1 (stereo unspecified),?,–,·,–,–,·,·,
CCOc1cc(C#N)c(NC(=O)CSc2nnnn2-c2ccc(OC)cc2)cc1OCC,·,?,·,?,?,·,–,
CC1CC(C)CN(CCCNC(=O)c2ccc3c(c2)ncn3C2CCCC2)C1 (stereo unspecified),10µM,?,·,–,?,·,–,
COc1cc(/C=N/NC(=S)N/N=C/c2cc(OC)c(OC)c(OC)c2)cc(OC)c1OC,–,11µM,–,–,–,–,–,
O=C(N/N=C/c1cn(Cc2ccccc2)c2ccccc12)c1cc(O)cc(O)c1,?,14µM,·,–,?,·,–,
COc1ccc(C(=O)Cn2nnc(-c3ccccc3NC(=O)c3ccco3)n2)cc1,–,10µM,–,?,8.3µM,·,–,
COc1ccc(CC(=O)N2CCN(c3ccc(F)cc3)CC2)cc1,?,–,–,–,–,–,·,
CCCCn1c(SCC(=O)N2c3ccccc3Sc3ccccc32)nc2c1c(=O)n(C)c(=O)n2C,·,11µM,?,?,1.7µM,·,–,
CS(=O)(=O)N1CCc2cc(-c3csc(NC(=O)Cc4ccccc4)n3)ccc21,–,10µM,?,?,–,?,–,
O=C(CSc1nnc(-c2cc3ccccc3cc2O)n1Cc1ccco1)c1ccc(F)cc1,?,8.9µM,·,16µM,·,·,–,
CCCNc1c(NS(=O)(=O)c2ccc(C)c(C)c2)c(=O)oc2ccccc12,–,–,·,–,–,·,·,
O=C(C(=O)N1CCOCC1)c1cn(CCCOc2ccccc2)c2ccccc12,–,–,–,–,–,–,·,
O=C(NCc1ccccc1)c1ccc(CN2CCOCC2)cc1,–,?,–,–,–,·,–,
SMILES,Pf growth 96h,NS1 inh,Vaccinia Venus,HCV inhibitor,Pf growth 48h,Vaccinia mCherry,Flu NS1 inh,others
CCC(C)Sc1nnc(Cc2cc(=O)[nH]c(=O)[nH]2)n1-c1ccc(F)cc1 (stereo unspecified),–,8.9µM,–,–,·,–,–,
CC1C(=O)N(c2ccc(S(=O)(=O)N(C)C)cc2)C1(/C=C/c1ccccc1)C(=O)NC1CCCC1 (stereo unspecified),–,8.91µM,–,–,9.28µM,–,–,
COc1ccc(-c2csc(NC(=O)c3ccc(S(=O)(=O)N4CCc5ccccc5C4)cc3)n2)c(OC)c1,?,13µM,–,?,–,?,–,
Cc1cc(C)c2nc(NC(=O)c3cccc(S(=O)(=O)N4CCc5ccccc54)c3)sc2c1,–,18µM,–,?,–,–,–,
COc1ccc(-c2[nH]ncc2CN2CCCN(c3ccccc3)CC2)c(F)c1,–,–,–,–,–,?,·,
COc1ccccc1CNc1ncc(-c2ccc(F)cc2)n1C,?,–,·,–,?,·,·,
O=C(Cn1c(=O)nc(-c2ccccc2)c2cc(Cl)ccc21)NCCc1ccccc1,·,·,–,·,·,–,·,
CCCN(CCC)C1=N/C(=C\c2ccco2)C(=O)N1c1ccccc1,–,1.1µM,–,–,·,–[1.46 µM],–,
CCCCCN(C(=O)CCC(=O)OCc1ccccc1C(F)(F)F)c1c(N)n(CCCC)c(=O)[nH]c1=O,?,–,–,–,–,–,·,
Cc1ccc(C2=CC(c3cccs3)n3nnnc3N2)cc1 (stereo unspecified),–,3.2µM,–,–,–,–,–,
O=C(Nc1nc(-c2ccccc2)cs1)c1ccc(S(=O)(=O)N2CCc3ccccc32)cc1,?,5µM,?,10µM,?,–,?,
Cc1nn(Cc2ccccc2Cl)c(Cl)c1C(=O)OCC(=O)NC(=O)NC1CCCCC1,–,22µM,–,–,–,–,–,
CCCC(C)C(=O)Nc1nc(C)c(-c2csc(Nc3ccc(Cl)cc3)n2)s1 (stereo unspecified),?,4.5µM,?,–[8.37 µM],?,?,–,
CN(C(=O)c1ccc(NC(=O)Cc2ccc(NC(=O)C3CCCN(C(=O)C4CCCC4)C3)cc2)cc1)C1CCCC1 (stereo unspecified),·,·,–,–,·,–,·,
COc1ccc(C2C(C(=O)c3sc(C)nc3C)=C(O)C(=O)N2CCCn2ccnc2)cc1OC (stereo unspecified),–,1.8µM,·,–,–,·,–,
CCOc1cc(C(=O)Nc2ccc(S(=O)(=O)Nc3onc(C)c3C)cc2)cc(OCC)c1OCC,·,·,–,–,·,–,·,
COC(=O)C1=C(c2ccccc2)C[C@@H]2CC[C@H]1N2C(=O)NCc1ccccc1,·,·,–,–,·,–,·,
Cc1cc(C)n(CCC(=O)N/N=C/c2ccc(O)cc2)n1,–,–,–,–,–,–,·,
Cc1ccc(-c2cc(N)n(Cc3ccc(Cl)cc3)n2)cc1,?,5µM,?,10µM,–,·,–,
C/C(=N\Nc1nnc(C)c(=O)[nH]1)C(=O)O,?,–,·,–,?,·,·,
